# From the supplement of paper PMC9023506
# Where a name gives a salt, the structure may show the parent alone.
# What was measured:
# Details in all cases: 10 µM; exposure time: 3 h pre-incubation + 3 h imaging
# [1] = test system: Danio rerio larvae (5 dpf); assay: optomotor response to red moving lines, difference vs DMSO (percentage points (treated minus DMSO)); higher = more of the behaviour than the DMSO vehicle control
# Method in brief: (§1)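 Five-days-post-fertilisation wild-type zebrafish larvae were held in 96-well ProxiPlates and exposed to each library drug at a final 10 µM, diluted 1000× from DMSO stocks into egg water, with 48 larvae per drug. Exposure lasted 3 h before and 3 h during imaging at 28.5 °C, with images taken every 6 s across a 3-h program of rest, moving coloured lines and acoustic pulses. An ImageJ macro scored movement and upper-half location, and each behaviour score is the treated-group mean minus the vehicle-group mean, expressed in percentage points.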
# [2] = test system: Danio rerio larvae (5 dpf); assay: activity during first hour (no stimuli), difference vs DMSO (percentage points (treated minus DMSO)); higher = more of the behaviour than the DMSO vehicle control
# Method in brief: as §1
# [3] = test system: Danio rerio larvae (5 dpf); assay: optomotor response to blue moving lines, difference vs DMSO (percentage points (treated minus DMSO)); higher = more of the behaviour than the DMSO vehicle control
# Method in brief: as §1
# [4] = test system: Danio rerio larvae (5 dpf); assay: startle response to 20-s acoustic pulses, difference vs DMSO (percentage points (treated minus DMSO)); higher = more of the behaviour than the DMSO vehicle control
# Method in brief: as §1
# [5] = test system: Danio rerio larvae (5 dpf); assay: optomotor response to green moving lines, difference vs DMSO (percentage points (treated minus DMSO)); higher = more of the behaviour than the DMSO vehicle control
# Method in brief: as §1
# [6] = test system: Danio rerio larvae (5 dpf); assay: habituation to 1-s acoustic pulses, difference vs DMSO (percentage points (treated minus DMSO)); higher = more of the behaviour than the DMSO vehicle control
# Method in brief: as §1
# [7] = test system: Danio rerio larvae (5 dpf); assay: excitability to 1-s acoustic pulses, difference vs DMSO (percentage points (treated minus DMSO)); higher = more of the behaviour than the DMSO vehicle control
# Method in brief: as §1
# [8] = test system: Danio rerio larvae (5 dpf); assay: optomotor response to fast red moving lines, difference vs DMSO (percentage points (treated minus DMSO)); higher = more of the behaviour than the DMSO vehicle control
# Method in brief: as §1
smiles,measurement,setting,value
O=c1[nH]c(=O)n([C@H]2C[C@H](O)[C@@H](CO)O2)cc1C(F)(F)F [Trifluorothymidine],optomotor response to red moving lines,[1],9.66
same,activity during first hour,[2],1.96
O=C(Nc1c(Cl)cncc1Cl)c1ccc(OC(F)F)c(OCC2CC2)c1 [Roflumilast],optomotor response to red moving lines,[1],0.247
same,activity during first hour,[2],-15.3
COCCc1ccc(OCC(O)CNC(C)C)cc1 (stereo not drawn) [Metoprolol tartrate],activity during first hour,[2],5.56
COC(=O)C1=C(C)NC(C)=C(C(=O)OC(C)C)C1c1cccc2nonc12 (stereo not drawn) [Isradipine],activity during first hour,[2],0.0385
same,optomotor response to blue moving lines,[3],-11.3
same,startle response to 20-s acoustic pulses,[4],-10.3
CN/C(=N\CCSCc1nc[nH]c1C)NC#N [Cimetidine],activity during first hour,[2],3.11
same,optomotor response to green moving lines,[5],5.06
CC#C[C@]1(O)CC[C@H]2[C@@H]3CCC4=CC(=O)CCC4=C3[C@@H](c3ccc(N(C)C)cc3)C[C@@]21C [Mifepristone],habituation to 1-s acoustic pulses,[6],-0.152
same,optomotor response to red moving lines,[1],3.5
same,activity during first hour,[2],-3.58
same,optomotor response to blue moving lines,[3],11
CC(C)CN(C[C@@H](O)[C@H](Cc1ccccc1)NC(=O)O[C@H]1CO[C@H]2OCC[C@H]21)S(=O)(=O)c1ccc(N)cc1 [Darunavir],excitability to 1-s acoustic pulses,[7],-1.74
same,optomotor response to red moving lines,[1],4.11
same,activity during first hour,[2],12.6
same,optomotor response to green moving lines,[5],1.64
same,startle response to 20-s acoustic pulses,[4],-1.98
CO[C@H]1/C=C/O[C@@]2(C)Oc3c(C)c(O)c4c(O)c(c5c(nc6cc(C)ccn65)c4c3C2=O)NC(=O)/C(C)=C\C=C\[C@H](C)[C@H](O)[C@@H](C)[C@@H](O)[C@@H](C)[C@H](OC(C)=O)[C@@H]1C [Rifaximin],optomotor response to red moving lines,[1],0.313
Nc1nc2[nH]cc(CCc3ccc(C(=O)N[C@@H](CCC(=O)O)C(=O)O)cc3)c2c(=O)[nH]1 [Pemetrexed],habituation to 1-s acoustic pulses,[6],-1.43
same,activity during first hour,[2],1.38
same,optomotor response,[8],-14.2
